Among the data in PubChem BioAssay AID488890 (Southern Research Specialized Biocontainment Screening …, 2010) are inhibition values, retold here.

The campaign covered roughly 320,000 compounds. About 1,300 (0.41%) were called active. About 3% were inconclusive and are not listed. No rule for the calls is given here. A selection follows. Entries with a potency or affinity are not part of this list.

The assay can be described thus: growth inhibition of non-replicating M. tuberculosis (AID 488890).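 Also: plate controls were DMSO cells for no effect and high antibiotic wells for full effect.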 The note with it: Mycobacterium tuberculosis non-replicating, at 25 µM, stronger effect = higher value.
In general, inhibition refers to the drop in the measured response relative to a control, in per cent. With `COc1ccc(C2NC(=S)NC(C)=C2C(=O)Nc2ccccn2)cc1OC` (stereo not given), the inhibition is -7.65%.

On to `Cc1ccc(COC(=O)c2cc(S(=O)(=O)N3CCOCC3)ccc2C)cc1`, for which the inhibition came to 40.1%.

Turning to `COc1ccc2oc(=O)c(/C(N)=N/NC(=O)c3ccncc3)cc2c1`, the inhibition is 61.4%.

As for `COc1ccc(/C(C)=N/NC(=O)c2ccncc2)cc1`, the inhibition was 67.2%.

As for `C/C(=N/NC(=O)c1ccncc1)c1cc2ccc(O)cc2oc1=O`, the inhibition is 78.4%.

`C/C(=N\NC(=O)c1ccncc1)c1cc2ccccc2o1`: the inhibition was 69.3%.

Consider `O=C(CCC(=O)N1CCOCC1)NCCc1ccc(F)cc1`, for which the inhibition stood at 5.21%.

Consider `CC(C)C(NCC(=O)Nc1ccccc1C(=O)NC1CC1)c1ccccc1` (stereo not given), for which the inhibition is 19.6%.

As to `CCC(C)(C)NS(=O)(=O)c1cc(CN2C(=O)c3cccnc3C2=O)ccc1OC`, the inhibition came to 17.1%.

As to `O=C1CC2(CCCCC2)Oc2ccc(OCC(=O)N3CCOCC3)cc21`, the inhibition came to 43.3%.

For `CCOC(=O)N1CCN(C(=O)COc2ccc3c(c2)C(=O)CC2(CCN(C(C)=O)CC2)O3)CC1`, the inhibition was -4.94%.

In the case of `COc1ccc(C(=O)CCNc2cccc(Cl)c2)cc1`, the inhibition came out at 73.7%.

Turning to `O=C(Nc1ccc(Cl)c(C(F)(F)F)c1)c1ccco1`, the inhibition turned out to be 71.2%.

In the case of `O=C(CNC(=O)c1ccco1)Nc1ccc(F)cc1`, the inhibition is -22.8%.

With `O=C(CCNc1cc(Cl)cc(Cl)c1)c1ccco1`, the inhibition is -7.67%.

With `COc1ccc(C(=O)CC(=O)c2ccc(OC)cc2)cc1`, the inhibition is 19.6%.

For the molecule `O=C(/C=C/Nc1ccc(F)cc1)c1ccco1`, the inhibition is -1.7%.

As for `O=C(CCNC(=O)c1ccco1)Nc1ccc(Cl)c(C(F)(F)F)c1`, the inhibition came to 4.07%.

Regarding `O=C(CNC(=O)c1ccco1)Nc1cccc(Cl)c1`, the inhibition was -9.33%.

As to `O=C(CN1C(=O)NC2(CCCCC2)C1=O)N1CCN(c2ncccn2)CC1`, the inhibition is 3.11%.

In the case of `CC(C)(SC(=S)N1CCCCCC1)C(=O)O`, the inhibition came out at 13.4%.

With `CC1=C(C(=O)NCc2ccc3c(c2)OCO3)C2(CCC(C)CC2)OC1=O` (stereo not given), the inhibition stood at 1.75%.

With `COc1ccccc1-n1cnnc1SC(C)C(=O)Nc1ccc(NC(C)=O)cc1` (stereo not given), the inhibition was -12.2%.

For the molecule `Oc1c(C(c2ccc(F)cc2)N2CCc3ccccc3C2)sc2ncnn12` (stereo not given), the inhibition is 13.3%.

For the molecule `Cc1cc(C)cc(OCc2nnc(SCC(=O)c3ccccc3)o2)c1`, the inhibition is -6.78%.

On to `C/C(N)=C(/C#N)C(=O)CSc1nnc(C)n1-c1ccccc1`, for which the inhibition is -16.6%.

`O=C(O)C(F)(F)S(=O)(=O)O`: the inhibition is -5.17%.

As for `Cc1cccc(NC2=NC3(CCCCC3)N=C(N)N2)c1`, the inhibition amounted to 22.2%.

As for `Cc1ccc(C)c(NC(=S)NCc2ccc3c(c2)OCO3)c1`, the inhibition was 79.5%.

As for `CC(=O)Nc1ccc(Nc2ccc3nonc3c2[N+](=O)[O-])cc1`, the inhibition was 1.34%.

Regarding `COc1cccc(CNC(=O)CCNS(=O)(=O)c2ccc3[nH]c(=O)oc3c2)c1`, the inhibition is -5.61%.

Regarding `Cc1ccc(C(=O)NCC(=O)Nc2ccc(F)c(F)c2F)cc1`, the inhibition was -13.1%.

As for `O=C(Cn1nnc(-c2ccccc2)n1)NNC(=O)c1ccco1`, the inhibition is 67.8%.

As for `COc1cc(/C=N/NC(=O)C(N)=O)ccc1OC(=O)c1cccs1`, the inhibition was -4.85%.

Consider `O=C(N/N=C/c1ccc(OC(=O)c2ccco2)cc1)c1ccncc1`, for which the inhibition is 69%.

Take `O=C(N/N=C\c1ccc(OC(=O)c2cccs2)cc1)c1ccc(Cl)cc1`: the inhibition was determined as 52.2%.

With `COc1ccc(C(=O)Oc2ccc(/C=N/Nc3ccc(Cl)c(C(=O)O)c3)cc2OC)cc1`, the inhibition amounted to 12.6%.

On to `COc1cc(/C=N/Nc2ccc(Cl)c(C(=O)O)c2)ccc1OC(=O)c1ccccc1F`, for which the inhibition was 39%.

Take `COc1cc(/C=N/NC(N)=O)ccc1OC(=O)c1cccs1`: the inhibition was found to be 2.79%.

`Cc1ccc(C(=O)N/N=C\c2ccc(OC(=O)c3cccs3)cc2)cn1`: the inhibition was -8.9%.

For the molecule `O=C(N/N=C\c1ccc(OC(=O)c2ccco2)cc1)c1ccc(Cl)cc1`, the inhibition was determined as 78.6%.

With `COc1ccc(C2CC(C(F)(F)F)n3ncc(C(=O)O)c3N2)cc1OC` (stereo not given), the inhibition is -8.85%.

In the case of `COc1cc(OC)cc(C(=O)NC(=S)N2C[C@H]3C[C@H](C2)c2cccc(=O)n2C3)c1`, the inhibition is -9.19%.

`CN(CC(=O)NCc1cccnc1)S(=O)(=O)c1ccc(F)cc1`: the inhibition is -7.08%.

As to `COc1ccc(/C=N/NC(=O)c2ccccc2OCc2ccccc2)c(OC)c1`, the inhibition turned out to be 32%.

`C/C(=N\NC(=O)Cc1ccc([N+](=O)[O-])cc1)c1cccnc1`: the inhibition is -2.22%.

`Cc1cc(C(=O)NNC(=O)c2cccs2)c(C)o1`: the inhibition amounted to 5.92%.

Turning to `COc1ccccc1C(=O)Nc1ccc(S(=O)(=O)Nc2nccs2)cc1`, the inhibition stood at 16%.

For `COc1cccc(C2C(C#N)=C(N)SC(c3ccccc3)C2[N+](=O)[O-])c1` (stereo not given), the inhibition is 20.5%.

Turning to `Cc1ccccc1C1=NC(c2ccc(F)cc2F)ON1` (stereo not given), the inhibition came to 8.21%.

As to `O=C(NCCCN1CCOCC1)c1ccccc1-c1ccccc1`, the inhibition came out at 3.82%.

Regarding `CSc1ccccc1NC(=O)c1cc(C)on1`, the inhibition was 1.57%.

For the molecule `COc1cc(C(=O)Nc2nc(OC)c(-c3ccccc3)c(OC)n2)cc(OC)c1OC`, the inhibition was -16.2%.

Turning to `COc1cc(/C=N\NC(=O)c2ccc(C)nc2)ccc1OC(=O)c1cccc(F)c1`, the inhibition is -1.23%.

For `COc1cc(/C=N/NC(=O)c2ccncc2)ccc1OC(=O)c1cc(OC)c(OC)c(OC)c1`, the inhibition was determined as 52.1%.

In the case of `COc1ccc(/C=N/NC(=O)c2cccnc2)cc1CN1CCOCC1`, the inhibition was 8.75%.

Consider `COc1ccc(/C=N/NC(=O)c2ccc(Br)cc2)cc1CN1CCOCC1`, for which the inhibition is -2.91%.

Turning to `COc1cc(/C=N/NC(=O)COc2ccccc2C)ccc1OC(=O)c1cccs1`, the inhibition worked out at 30.8%.

For the molecule `CCOc1cc(/C=N/NC(=O)COc2ccc(C)cc2)ccc1OC(=O)c1cccs1`, the inhibition came out at 48.1%.

As to `CCOc1cc(/C=N/NC(=O)COc2ccccc2C)ccc1OC(=O)c1cccs1`, the inhibition was 9.01%.

`COc1cc(/C=N/NC(=O)CNC(=O)c2ccccc2)ccc1OC(=O)c1cccs1`: the inhibition was found to be 39.5%.

In the case of `COc1cc2[nH]c(=O)n(CCC(=O)NCCC(C)C)c(=O)c2cc1OC`, the inhibition is -11%.

For `O=C(NCCC1CCCCN1S(=O)(=O)c1cccs1)C(=O)NCc1ccccc1` (stereo not given), the inhibition stood at 10.3%.

With `CC1(C)CC(=O)C=C(/C=C/c2ccccc2)C1`, the inhibition was -7.3%.

`COc1ccc(CN(C)C(=O)c2ccc(NS(=O)(=O)c3ccc4[nH]c(=O)[nH]c4c3)cc2)c(OC)c1OC`: the inhibition amounted to 35.7%.

On to `O=C(N/N=C/C(Br)=C/c1ccccc1)c1ccccc1F`, for which the inhibition was determined as 49.9%.

On to `O=C(c1cc(S(=O)(=O)N2CCC3(CC2)OCCO3)ccc1F)N1CCC2(CC1)OCCO2`, for which the inhibition was -5.64%.

Consider `CCOC(=O)N1CCN(C(=O)NC23CC4CC(CC(C4)C2)C3)CC1`, for which the inhibition is -9.51%.

For the molecule `CCOCC(=O)OCC(=O)NC12CC3CC(CC(C3)C1)C2`, the inhibition was -7.93%.

On to `CCCN1CCN(S(=O)(=O)c2ccc(-n3cnnn3)cc2)CC1`, for which the inhibition came to 0.97%.
